# Assay results reported in publication PMC7819943, “Rice protein-binding microarrays: a tool to detect cis-acting elements near promoter regions in rice”.
# Over roughly 39,000 sequences, “fluorescence intensity (a.u.)” has its median near 4,300; the highest 2% begin near 39,000. The sample holds the highest values, similar sequences and a random draw of the others, so the mix is not that of the screen.
# Biological target: T1, OsSMF1 (Oryza sativa, UniProt Q6ZLB0 1-436)
# T1 sequence: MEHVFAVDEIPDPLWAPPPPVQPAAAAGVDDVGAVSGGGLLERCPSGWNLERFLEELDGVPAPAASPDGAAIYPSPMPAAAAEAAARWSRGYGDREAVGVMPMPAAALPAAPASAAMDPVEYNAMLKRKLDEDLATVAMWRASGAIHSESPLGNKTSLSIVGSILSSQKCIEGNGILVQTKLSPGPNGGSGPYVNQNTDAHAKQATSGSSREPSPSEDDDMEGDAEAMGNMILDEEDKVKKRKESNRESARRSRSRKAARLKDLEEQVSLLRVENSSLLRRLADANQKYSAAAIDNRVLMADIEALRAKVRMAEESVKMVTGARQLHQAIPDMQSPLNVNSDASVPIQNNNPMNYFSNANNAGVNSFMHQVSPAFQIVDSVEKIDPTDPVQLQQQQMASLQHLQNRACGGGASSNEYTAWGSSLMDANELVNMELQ
# Assay: protein-binding microarray (RPBM); PBS, 2% BSA, 51.3 ng/ul salmon testes DNA, 50 uM zinc acetate, 200 nM TF, 25 C, 1 h; high values mean tight binding
# Conditions: protein: recombinant; tags: N-terminal polyhistidine and DsRed monomer fusion (pET32a); chain copies: 2; label: CyDye5-dUTP incorporated in the synthesized complementary strand; 3' TTTTT single-stranded linker to array surface; dsDNA, one strand shown
# Method in brief: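 Polyhistidine-tagged DsRed fusions of transcription factors, joined at the N-terminus, were expressed in E. coli BL21-CodonPlus and isolated on Ni–NTA. They were incubated at 200 nM for 1 h at 25 °C on a custom Agilent array, double-stranded and BSA-blocked, in PBS with 2% BSA, salmon testes DNA and 50 µM zinc acetate. The binding signal is per-feature fluorescence intensity (arbitrary units) read on an Axon 4000B scanner after washing.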
row,Sequence,binding signal
1,TCATTGGTATCTCAATGACATGTAGGACCTACATGAGTCACGGAGTCACCTAGTGCAG,8190 fluorescence intensity (a.u.)
2,ATGCAGGCCACCTCACGCCACACGCTGTATCGCGCCCATACGGAGTCACCTAGTGCAG,5790 fluorescence intensity (a.u.)
3,TATGGACACCATCCTTGTCATTGGGTTAGGACTGGCCTTACGGAGTCACCTAGTGCAG,3630 fluorescence intensity (a.u.)
4,TTATTGCAAAATAGAAGGATGACGCCACGACGGCCGCTGCCGGAGTCACCTAGTGCAG,3330 fluorescence intensity (a.u.)
5,TTCCGGCATGCTCAACAATTGGTCCAGGTGTTTGTTCCAGCGGAGTCACCTAGTGCAG,42200 fluorescence intensity (a.u.)
6,ATCATGTACATCTCATAGTCAACAATATTCATCACAATCTCGGAGTCACCTAGTGCAG,3640 fluorescence intensity (a.u.)
7,CTCGACATTGCTGGCAATGCCTGGGAGATTGCTTGCCATGCGGAGTCACCTAGTGCAG,3180 fluorescence intensity (a.u.)
8,TACACTGGTGGATGTGAATCATTGGAATGCATGCCTCCTGCGGAGTCACCTAGTGCAG,3810 fluorescence intensity (a.u.)
9,CCATGGCGGGGTGTATTGTTGTTGTATTTGGGGTTCTGGTCGGAGTCACCTAGTGCAG,3630 fluorescence intensity (a.u.)
10,GCTTATCGATAAACTCAGTGTATTTGCATTCAAATTTTGACGGAGTCACCTAGTGCAG,3660 fluorescence intensity (a.u.)
11,GCTATATTAAACATTTGCTAATGACAAATTAATTAGCTTACGGAGTCACCTAGTGCAG,14700 fluorescence intensity (a.u.)
12,ATAAATTTGGACGCATCCCAAAATTCGGCAAACATATGACCGGAGTCACCTAGTGCAG,39200 fluorescence intensity (a.u.)
13,TGACTCAGTATCGATCTGACGTGGCGCTTACGTGGCAATTCGGAGTCACCTAGTGCAG,48000 fluorescence intensity (a.u.)
14,TATAAAATTTCGCAATAACGACGAAAGTATTAAACGGACACGGAGTCACCTAGTGCAG,56200 fluorescence intensity (a.u.)
15,GCTCGAATTGCCACGTAAGCGCCACGTCAATGCCACGTCACGGAGTCACCTAGTGCAG,65500 fluorescence intensity (a.u.)
16,TCACGAGCCGACACGTGTCTCCTGACGTGGTACCCTTTCCCGGAGTCACCTAGTGCAG,21900 fluorescence intensity (a.u.)
17,AAACTAGCCACGTTGGCGCCACGTCAGCCAAAACCGCCTTCGGAGTCACCTAGTGCAG,33700 fluorescence intensity (a.u.)
18,GGCAAACCAGTAACTAGAAACCACGTTATTCAAAAGCATTCGGAGTCACCTAGTGCAG,3940 fluorescence intensity (a.u.)
19,TGCAAATTTTCAAAATCGACTACCAGTAGATGTTTACTCCCGGAGTCACCTAGTGCAG,14000 fluorescence intensity (a.u.)
20,AGAAGAGGGAGACAGAGGATAGAGAGAAGAGGGCACTTCACGGAGTCACCTAGTGCAG,11900 fluorescence intensity (a.u.)
21,ATAATGCTGACTGAACTGCCATGTGTACGCCACGTAGACCCGGAGTCACCTAGTGCAG,27600 fluorescence intensity (a.u.)
22,CCTCCTCGCTGCCCAGCCACCGCCGCCCTCCCGTCCCGCGCGGAGTCACCTAGTGCAG,3490 fluorescence intensity (a.u.)
23,TAACCATGGTCTTGCCTACGTGGCGTGCCACGTAGACGATCGGAGTCACCTAGTGCAG,34300 fluorescence intensity (a.u.)
24,CGCCATGGGCGAGGCGGTGAAGGGGCCAGTGGTGGTGACGCGGAGTCACCTAGTGCAG,4250 fluorescence intensity (a.u.)
25,TCCCTTGTCGACACATGCGTGTCAGCTCCAGGTTTATAACCGGAGTCACCTAGTGCAG,6370 fluorescence intensity (a.u.)
26,AGCCCGGCCCACCACGGGGTTTCCCTCTTCTCTAGGCCCGCGGAGTCACCTAGTGCAG,50600 fluorescence intensity (a.u.)
27,GAAACAAACACATCAGATGACGTTTGTTGAAATGCCTAACCGGAGTCACCTAGTGCAG,5000 fluorescence intensity (a.u.)

row,Sequence,binding signal
1,GTTGACGGGGTTTGTGAGGTGTGGCGGTGACTTGGAAAGACGGAGTCACCTAGTGCAG,3540 fluorescence intensity (a.u.)
2,AAACATTATTAAATAGGTGTATGAATGACAGTCATACTTGCGGAGTCACCTAGTGCAG,3490 fluorescence intensity (a.u.)
3,ATCGAAGGCGAGAGCTCTTCTTCTTCCCCTCCTCCAAGCACGGAGTCACCTAGTGCAG,60500 fluorescence intensity (a.u.)
4,AGTACTGGATGTGACACATCCTGGTACTACGAATCTGAACCGGAGTCACCTAGTGCAG,3910 fluorescence intensity (a.u.)
5,AGGGATTATGTGTGTGTAAGATATTTGTGACTAGTTTATTCGGAGTCACCTAGTGCAG,3630 fluorescence intensity (a.u.)
6,GGGATAGCAGGACACGTGTGTATAGCTGCTGCGCCTGCCTCGGAGTCACCTAGTGCAG,9260 fluorescence intensity (a.u.)
7,AAAAGATTCGTCTCGCAATTTACACGTAACCTGTGTAATTCGGAGTCACCTAGTGCAG,7350 fluorescence intensity (a.u.)
8,GTGTCATTTCATTCACTGGTCGGCTATATCTGGGCATATGCGGAGTCACCTAGTGCAG,53800 fluorescence intensity (a.u.)
9,CTCCGCCGCTGGCCGCCTTGCCTGCTTGAGAGGAGGAGAGCGGAGTCACCTAGTGCAG,26800 fluorescence intensity (a.u.)
10,ATTTAATAACTTCTATGGACAATATGTGCCCTGAAACTACCGGAGTCACCTAGTGCAG,48800 fluorescence intensity (a.u.)
11,CACGCCGCCGCCCGTCGCGAGCTCCACGTCGAGCAGCAGCCGGAGTCACCTAGTGCAG,4920 fluorescence intensity (a.u.)
12,TCGGATCGAATTGCCACGTAAGCGCCACGTCGATGCCACACGGAGTCACCTAGTGCAG,33000 fluorescence intensity (a.u.)
13,AGAAATCAACTTCAAACCTTTATTCTCAACATCAGGAGATCGGAGTCACCTAGTGCAG,26000 fluorescence intensity (a.u.)
14,GTAGAAGACCGGCGGAAAGTGTGAGGAGGGTGACAAGGGGCGGAGTCACCTAGTGCAG,3420 fluorescence intensity (a.u.)
15,ATATGAGATATTTCATATGCTGTTTATTGCTGCTGCCAGACGGAGTCACCTAGTGCAG,6080 fluorescence intensity (a.u.)
16,GCAGGAGCAAAGCGCTTACTTTTGCCTCACACTGTATAGTCGGAGTCACCTAGTGCAG,45400 fluorescence intensity (a.u.)
17,AATCAATCCATTAATATTTAACATGATCAGGCATTAGTCGCGGAGTCACCTAGTGCAG,3580 fluorescence intensity (a.u.)
18,TCGTCGCACGACCAGACCAGCAGCACCAACTCCCTTTCTGCGGAGTCACCTAGTGCAG,3160 fluorescence intensity (a.u.)
19,CTATGACGGGTCGAAAACGGAACCCGTCAAAGATGAGTTACGGAGTCACCTAGTGCAG,18300 fluorescence intensity (a.u.)
20,CTCGCGTCGCCACGCAACTTAATTAATTTAGCCCCTAATTCGGAGTCACCTAGTGCAG,3640 fluorescence intensity (a.u.)
21,CAAACGGGACGAATTCCTAACCCTCGTCATCCGTCCCTTCCGGAGTCACCTAGTGCAG,4710 fluorescence intensity (a.u.)
22,GGATAAGTGCCCCTACCAATAGGTGGACCCTTGTCACTGGCGGAGTCACCTAGTGCAG,19300 fluorescence intensity (a.u.)
23,CGTAAGCGCCACGTTAATGCCACGTGGGGCGAAGACCTAGCGGAGTCACCTAGTGCAG,15100 fluorescence intensity (a.u.)
24,CACTGCCCATTCGCCACGTCCCCTAACGCTCCAGGTTTATCGGAGTCACCTAGTGCAG,11800 fluorescence intensity (a.u.)
25,CACCTAGCATGCATAGGACGAGGCATTTAATTTTACTTATCGGAGTCACCTAGTGCAG,22000 fluorescence intensity (a.u.)
26,ATTTCATCCTTATTAGGGCCTATTTGGAGCATTGGCAGGGCGGAGTCACCTAGTGCAG,3750 fluorescence intensity (a.u.)
27,TCCGCCGTCGCCGCTCCGTCCATCGCCCGCCGTCACCGCCCGGAGTCACCTAGTGCAG,4040 fluorescence intensity (a.u.)
